According to PubChem BioAssay (EPA / NIEHS):
Where “and” joins values, the source holds several entries; their conditions need not be identical. Identical values can stand only once. Records with an inconclusive call do not appear. Some structures have more than one record in an assay (separate samples or runs), and their calls can disagree. Calls of active or inactive are those of the source. The calls were made as follows: active = hit-call score of the fitted dose curve at least 0.9, where 1 is the maximum; inconclusive = response in the unintended direction; inactive = score below 0.9.

Columns and labels:
[1] = TOX21_p53_BLA_p4_viability: Viability Assessment in the Tox21 HCT-116 p53 Agonism Beta-lactamase Assay, Phase 4 (AID 2283597);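 also: hits lower the luminescence signal meaning cytotoxicity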
How it was run: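 Following a 16 h exposure at 37C, the treated HCT116 wells were first read for the FRET ratio. They were then lysed with CellTiter-Glo, and ATP luminescence was recorded after 30 min at room temperature.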

[2] = target: Cellular tumor antigen p53 (Homo sapiens) (UniProt P04637); test: TOX21_p53_BLA_p5_ratio: Tox21 HCT-116 p53 Agonism Beta-lactamase Assay, Ratio, Phase 5 (AID 2283599)
How it was run: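 HCT-116 cells carrying a p53-inducible beta-lactamase reporter were seeded at 4000 cells/well and dosed after 5 h with compound in DMSO (217-fold dilution). After 16 h at 37C, CCF4-AM substrate was added for 2 h, and the 460/530 nm emission ratio was scored as gain-of-signal versus DMSO.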

[3] = TOX21_p53_BLA_p5_viability: Viability Assessment in the Tox21 HCT-116 p53 Agonism Beta-lactamase Assay, Phase 5 (AID 2283600)
How it was run: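 After the 460/530 nm beta-lactamase measurement, the wells received an ATP-detection luciferase reagent; signal was read 30 min later at RT. Compound treatment lasted 16 h on cells pre-incubated 5 h post-seeding.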

[4] = target: Cellular tumor antigen p53 (Homo sapiens) (UniProt P04637); test: TOX21_p53_BLA_p4_ratio: Tox21 HCT-116 p53 Agonism Beta-lactamase Assay, Ratio, Phase 4 (AID 2283601)
How it was run: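 HCT116 cells carrying an inducible beta-lactamase reporter were plated at 4000 cells/well, rested 5 h, then exposed to compounds in DMSO (217-fold dilution) for 16 h at 37C. CCF4-AM substrate was loaded 2 h at room temperature; 460/530 nm emission ratio scored gain-of-signal versus DMSO.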

[5] = Tanguay_ZF_120hpf_MORT_legacy: (Legacy) Oregon State University Tanguay Lab 120 Hour Post-fertilization zebrafish Assay for Mortality (AID 2283633);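 as to AC50: fitted as increase in binary mortality versus DMSO negative control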
How it was run: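 Static waterborne exposure from 6 to 120 hpf at 28C of single dechorionated wild-type (5D) embryos per well, 0.64% DMSO final. Death recorded present/absent by brightfield at 24 and 120 hpf.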

[6] = Tanguay_ZF_120hpf_YSE_legacy: (Legacy) Oregon State University Tanguay Lab 120 Hour Post-fertilization zebrafish Assay for Yolk Sac Edema (AID 2283634);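 as to AC50: actives raise the incidence of yolk sac edema above the DMSO baseline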
How it was run: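 Presence or absence of yolk sac edema was recorded at 120 hpf in surviving larvae. These were wild-type Tropical 5D embryos, chorion removed at 4 hpf, held in static exposure at 28C from 6 hpf with 0.64% DMSO vehicle.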

[7] = Tanguay_ZF_120hpf_AXIS_legacy: (Legacy) Oregon State University Tanguay Lab 120 Hour Post-fertilization zebrafish Assay for Body Axis Malformation (AID 2283635);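 as to AC50: potency for an increased fraction of larvae scored with body axis malformation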
How it was run: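 Binary scoring of axis defects at 120 hpf under brightfield, fitted positive versus DMSO. Tropical 5D embryos, chorion removed by pronase at 4 hpf, were singly exposed in sealed, dark plates at 28C from 6 hpf; DMSO 0.64% final.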

[8] = Tanguay_ZF_120hpf_EYE_legacy: (Legacy) Oregon State University Tanguay Lab 120 Hour Post-fertilization zebrafish Assay for Eye Malformation (AID 2283636);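 also: binary presence or absence of eye malformation scored by brightfield in 120 hpf larvae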
How it was run: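 Dechorionated wild-type Tropical 5D zebrafish embryos were exposed statically from 6 hpf, one per well, to 120 hpf at 28C in sealed, foil-covered plates with 0.64% DMSO. Eye malformation was scored present/absent by brightfield microscopy against DMSO controls.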

[9] = Tanguay_ZF_120hpf_SNOU_legacy: (Legacy) Oregon State University Tanguay Lab 120 Hour Post-fertilization zebrafish Assay for Snout Malformation (AID 2283637)
How it was run: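 Tropical 5D wild-type zebrafish embryos, dechorionated with pronase at 4 hpf, were exposed singly from 6 hpf to 120 hpf statically at 28C in 0.64% DMSO. Snout malformation was scored present/absent by brightfield microscopy, fitted against DMSO.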

[10] = Tanguay_ZF_120hpf_JAW_legacy: (Legacy) Oregon State University Tanguay Lab 120 Hour Post-fertilization zebrafish Assay for Jaw Malformation (AID 2283638);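 as to AC50: active means more embryos with jaw malformation than DMSO controls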
How it was run: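 Binary jaw-malformation call at 120 hpf by brightfield microscopy. Embryos (Tropical 5D strain, chorion removed at 4 hpf) were dosed statically at 6 hpf, one per well, at 28C with 0.64% DMSO. Embryos that died were not scored.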

Measured: AC50

Cellular tumor antigen p53 (Homo sapiens), sequence (P04637 whole entry, looked up): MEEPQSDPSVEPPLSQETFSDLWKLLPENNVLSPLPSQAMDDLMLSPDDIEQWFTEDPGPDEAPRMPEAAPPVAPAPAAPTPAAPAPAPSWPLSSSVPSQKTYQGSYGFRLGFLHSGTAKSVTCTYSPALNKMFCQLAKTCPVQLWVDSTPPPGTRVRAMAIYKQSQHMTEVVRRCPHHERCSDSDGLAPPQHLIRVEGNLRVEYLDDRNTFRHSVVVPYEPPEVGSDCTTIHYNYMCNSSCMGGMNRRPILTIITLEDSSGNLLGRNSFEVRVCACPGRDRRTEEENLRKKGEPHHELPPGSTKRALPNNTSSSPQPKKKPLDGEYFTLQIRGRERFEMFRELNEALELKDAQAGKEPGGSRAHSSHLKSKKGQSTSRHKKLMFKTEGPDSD

c1ccc2c(c1)Cc1ccccc1-2
inactive: [1] | [2] | [3] | [4] | [5] | [6] | [7] | [8] | [9] | [10]
active: [2] 87.3 µM

CCc1ccc(CCOc2ccc(CC3SC(=O)NC3=O)cc2)nc1 (stereo unspecified)
inactive: [1] | [2] | [3] | [4] | [5] | [6] | [7] | [8] | [9] | [10]

CCCCCCCCCCCCCC[N+](C)(C)C
inactive: [2] | [3]
active: [1] 52.4 µM and 13.2 µM and 35.4 µM | [2] 31.2 µM and 16.1 µM | [3] 76.6 µM and 45.3 µM | [4] 63.8 µM and 26.6 µM and 23.1 µM

COc1ccc([N+](=O)[O-])cc1N
inactive: [1] | [2] | [3] | [4] | [5] | [6] | [7] | [8] | [9] | [10]

CCCOC(=O)c1ccc(O)cc1
inactive: [1] | [2] | [3] | [4] | [5] | [8]
active: [6] 35 µM | [7] 46.4 µM | [9] 39.3 µM | [10] 10 µM

c1ccc2cc3c(ccc4ccccc43)cc2c1
active: [6] 41.6 µM | [7] 12.5 µM | [8] 45.6 µM | [9] 46.5 µM | [10] 49.1 µM
inactive: [1] | [2] | [3] | [4] | [5]

Cc1cc(CCN2CCN(c3nsc4ccccc34)CC2)cc2c1NC(=O)CC2(C)C
inactive: [2] | [3] | [5]
active: [1] 74.3 µM | [4] 82.8 µM | [6] 3.6 µM | [7] 5.38 µM | [8] 3.05 µM | [9] 3.18 µM | [10] 3.26 µM

O=C(OCCOCCOC(=O)c1ccccc1)c1ccccc1
inactive: [1] | [2] | [3] | [4] | [5] | [6] | [7] | [8] | [9] | [10]

O=c1c(-c2ccc(O)cc2)coc2cc(O)ccc12
inactive: [1] | [2] | [3] | [4] | [5] | [6] | [7] | [8] | [9] | [10]

CCN(CC)CCNc1ccc(CNC=O)c2sc3ccc(OC)cc3c(=O)c12
inactive: [1] | [3] | [5] | [6] | [7] | [8] | [10]
active: [2] 29 µM | [4] 12.1 µM

CC(C)(C)c1ccc(O)c(C(C)(C)C)c1
active: [1] 42.7 µM | [2] 57.1 µM and 60.2 µM | [3] 42.7 µM | [4] 72.4 µM
inactive: [1] | [3] | [4] | [5] | [6] | [7] | [8] | [9] | [10]

Cc1cc(C)c(O)c(C)c1
inactive: [1] | [2] | [3] | [4] | [5] | [7] | [9] | [10]

NC(=O)N1C(=O)C(C(=O)c2cc(Cl)cs2)c2cc(F)c(Cl)cc21 (stereo unspecified)
inactive: [1] | [3] | [6] | [7] | [8] | [9] | [10]
active: [2] 7.17 µM | [4] 14 µM | [5] 1.44 µM

CC[C@H](c1ccc(O)cc1)[C@@H](CC)c1ccc(O)cc1
active: [1] 57.8 µM | [2] 67.1 µM | [3] 75.7 µM | [4] 60.1 µM
inactive: [1] | [2] | [3] | [4] | [5] | [6] | [7] | [8] | [9] | [10]

CC(O)CO (stereo unspecified)
inactive: [1] | [2] | [3] | [4] | [5] | [6] | [7] | [8] | [9]

CCCCCCCC(=O)O
inactive: [1] | [2] | [3] | [4] | [5] | [6] | [7] | [8] | [9] | [10]

Nc1cccc2c(N)cccc12
inactive: [1] | [2] | [3] | [4] | [5] | [6] | [7] | [8] | [9] | [10]

O=C(O)Cc1cc(I)c(Oc2cc(I)c(O)c(I)c2)c(I)c1
active: [1] 30.9 µM | [2] 30.6 µM | [3] 49.3 µM | [4] 33.1 µM | [5] 8.91 µM | [7] 0.0204 µM | [8] 0.0114 µM | [9] 0.00601 µM | [10] 0.00848 µM
inactive: [6]

CC(=O)NC1(c2cccc(F)c2)CCN(CC[C@@]2(c3ccc(Cl)c(Cl)c3)CN(c3ccccc3)C(=O)CO2)CC1
inactive: [5] | [6] | [8] | [9]
active: [1] 46.2 µM | [2] 70.3 µM | [3] 60.3 µM | [4] 65 µM

O=[N+]([O-])c1ccc(O)cc1
inactive: [1] | [2] | [3] | [4] | [5] | [6] | [7] | [8] | [9] | [10]

CN1CCN(c2ccccc2/C=C2\SCCN(c3ccc(Cl)c(Cl)c3)C2=O)CC1
inactive: [1] | [4] | [5] | [6] | [7] | [8] | [9] | [10]
active: [2] 86 µM | [3] 83.7 µM

Oc1cccc(O)c1
inactive: [1] | [2] | [3] | [4] | [5] | [6] | [7] | [8] | [9] | [10]

COCC(C)O (stereo unspecified)
inactive: [1] | [2] | [3] | [4] | [5] | [6] | [7] | [8] | [9] | [10]

Cc1ccc(S(=O)(=O)O)c(C)c1
inactive: [1] | [2] | [3] | [4]

CC(C)(C)CC(C)(C)c1ccc(O)c(-n2nc3ccccc3n2)c1
inactive: [1] | [2] | [3] | [4] | [5] | [6] | [7] | [8] | [9] | [10]

CCCCCCCCC(=O)O
inactive: [1] | [2] | [3] | [4] | [5] | [6] | [7] | [8] | [9] | [10]

COC(=O)CCCCC(=O)OC
inactive: [1] | [2] | [3] | [4] | [5] | [7] | [8] | [9] | [10]

Cc1oc(-c2ccccc2)nc1CCOc1ccc(C[C@H](Nc2ccccc2C(=O)c2ccccc2)C(=O)O)cc1
inactive: [6] | [7] | [8] | [9] | [10]
active: [1] 6.19 µM | [2] 56 µM | [3] 15.5 µM | [4] 41.6 µM | [5] 12.9 µM

CC#C[C@]1(O)CC[C@H]2[C@@H]3CCC4=CC(=O)CCC4=C3[C@@H](c3ccc(N(C)C)cc3)C[C@@]21C
active: [2] 72.6 µM and 22 µM | [4] 65.8 µM and 20.7 µM | [6] 73.3 µM | [7] 82.8 µM
inactive: [1] | [3] | [5] | [8] | [9] | [10]
